Results reported in the supplement of paper PMC13380429.

Test system: Vero E6 infected with SARS-CoV-2
Assay: inhibition of SARS-CoV-2 cytopathic effect; higher = more antiviral protection, active = above 15
Conditions: 48 h

Measured: inhibition of SARS-CoV-2 cytopathic effect

Nc1nc(N)nc(NC2CC2)n1 [cyromazine]
inactive: 1 nM -2.63% | 8.33 nM -0.52% | 100 nM 2.15% | 833.33 nM 2.37% | 10000 nM 0.6%

Cc1noc(C)c1-c1cc(O)cc([C@@H](O)c2ccccc2)c1
inactive: 1 nM -2.32% | 8.33 nM 1.84% | 100 nM -0.24% | 833.33 nM 1.24% | 10000 nM -8.49%

c1ccc(CN(CC2=NCCN2)c2ccccc2)cc1 [antazoline]
inactive: 1 nM -3.99% | 8.33 nM -2.45% | 100 nM -2.58% | 833.33 nM -1.01% | 10000 nM -3.78%

Cc1ccc(S(=O)(=O)N2CCC[C@H]2c2ccc(F)cc2)cc1
inactive: 1 nM 0.31% | 8.33 nM -0.49% | 100 nM 0.49% | 833.33 nM 1.4% | 10000 nM 0.86%

OCCN(CCO)c1nc(N2CCCCC2)c2nc(N(CCO)CCO)nc(N3CCCCC3)c2n1 [dipyridamole]
inactive: 1 nM -0.67% | 8.33 nM 1.83% | 100 nM 0.53% | 833.33 nM 0.2% | 10000 nM 4.52%

COC(=O)c1ccc2c(c1)NC(=O)/C2=C(\Nc1ccc(N(C)C(=O)CN2CCN(C)CC2)cc1)c1ccccc1 [nintedanib]
inactive: 1 nM -1.36% | 8.33 nM -3% | 100 nM -0.71% | 833.33 nM 0.19% | 10000 nM 0%

CCCCCOc1ccc(-c2cc(-c3ccc(C(=O)N[C@H]4C[C@@H](O)[C@@H](O)NC(=O)[C@@H]5[C@@H](O)[C@@H](C)CN5C(=O)[C@H]([C@H](O)CC(N)=O)NC(=O)[C@H]([C@H](O)[C@@H](O)c5ccc(O)c(OS(=O)(=O)O)c5)NC(=O)[C@@H]5C[C@@H](O)CN5C(=O)[C@H]([C@@H](C)O)NC4=O)cc3)no2)cc1 [micafungin]
inactive: 1 nM -6.42% | 8.33 nM -5.65% | 100 nM -5.9% | 833.33 nM -3.13% | 10000 nM 4.81%

CC(C)C(=O)Nc1ccc([N+](=O)[O-])c(C(F)(F)F)c1 [flutamide]
inactive: 1 nM -1.61% | 8.33 nM -1.6% | 100 nM -3.44% | 833.33 nM -2.92% | 10000 nM -5.12%

CC(C)n1nc(-c2cc3cc(O)ccc3[nH]2)c2c(N)ncnc21
inactive: 1 nM 1.52% | 8.33 nM 2.09% | 100 nM 1.4% | 833.33 nM 2.07% | 10000 nM -1.69%

Cc1cccc(Nc2ccccc2C(=O)O)c1C [mefenamic-acid]
inactive: 1 nM -0.88% | 8.33 nM 1.67% | 100 nM 1.5% | 833.33 nM -1.03% | 10000 nM -0.56%

CC(C)(C)c1ccc(S(=O)(=O)/C=C/C#N)cc1
inactive: 1 nM 2.15% | 8.33 nM 0.27% | 100 nM 0.24% | 833.33 nM 5.32% | 10000 nM -2.36%

C[C@@H]1C/C=C/C=C/C=C/C=C/[C@H](O[C@@H]2O[C@H](C)[C@@H](O)[C@H](N)[C@@H]2O)C[C@@H]2O[C@](O)(C[C@@H](O)C[C@H]3O[C@@H]3/C=C/C(=O)O1)C[C@H](O)[C@H]2C(=O)O [natamycin]
inactive: 1 nM 2.57% | 8.33 nM -0.49% | 100 nM -2.28% | 833.33 nM -6.12% | 10000 nM -4.75%

C[C@]1(c2nc3c(C(N)=O)cccc3[nH]2)CCCN1 [veliparib]
inactive: 1 nM 3.9% | 8.33 nM 7.83% | 100 nM 5.13% | 833.33 nM 4.23% | 10000 nM 8.58%

C[C@@H]1O[C@@H](OC[C@H]2O[C@@H](Oc3c(-c4ccc(O)c(O)c4)oc4cc(O)cc(O)c4c3=O)[C@H](O)[C@@H](O)[C@@H]2O)[C@H](O)[C@H](O)[C@H]1O [rutin]
inactive: 1 nM 1.54% | 8.33 nM 1.59% | 100 nM 5.75% | 833.33 nM 0.96% | 10000 nM -5.92%

CC(=O)NS(=O)(=O)c1ccc(N)cc1 [sulfacetamide]
inactive: 1 nM 0.35% | 8.33 nM 2.07% | 100 nM 1.95% | 833.33 nM 2.14% | 10000 nM 0.21%

CCOc1ccn(-c2ccc(F)cc2)c(=O)c1C(=O)Nc1ccc(Oc2ccnc(N)c2Cl)c(F)c1
inactive: 1 nM 2.67% | 8.33 nM 1.32% | 100 nM -5.33% | 833.33 nM 2.11% | 10000 nM -3.09%

COc1cc(F)c(C(C)C)cc1-c1ccc(C(F)(F)F)cc1CN1C(=O)O[C@H](c2cc(C(F)(F)F)cc(C(F)(F)F)c2)[C@@H]1C [anacetrapib]
inactive: 1 nM 0.72% | 8.33 nM 0.48% | 100 nM -1.02% | 833.33 nM -2.52% | 10000 nM 2.39%
